Assay outcomes (PubChem)
ELG1 genotox = qHTS screen for small molecules that induce genotoxicity in human embryonic kidney (HEK293T) cells expressing luciferase-tagged ELG1; HEK293T ELG1-luciferase reporter, luminescence, 16 h; Potency, µM (top dose mostly 46 µM), without a hit: top-dose activity change, positive = activation, actives largely listed as activators; hit rate 1.3% among 330,000; AID 504466, 2011; further: % of control where 0% means no effect; nearly all actives have a fitted effect of over 60% in size
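Luminescence read-out: rising ELG1-luciferase signal, reflecting elevated ELG1 protein under genetic stress, flags genotoxic compounds. Cells were treated for 16 hr at 37 °C before ONE-Glo detection.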
SMN2 splice enh = qHTS Assay for Enhancers of SMN2 Splice Variant Expression; HEK293 SMN2-luciferase splicing reporter, luminescence, 30-36 h; hit rate 2.8% among 210,000; Potency, µM (doses to about 46.1 µM), for inactives: top-dose activity change, positive = activation, most hits filed as activators; AID 1458, 2008; further: % of control where 0% means no effect; nearly all actives have a fitted effect of over 55% in size
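qHTS luciferase splicing reporter: luminescence rises when SMN2 exon 7 is included in transfected HEK293 cells. Compound exposure lasted 30-36 h at 37C, with 4.5 mM final sodium butyrate as control, followed by a ONE-Glo read.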
FLuc counter = qHTS profiling assay for firefly luciferase inhibitor/activator using purifed enzyme and Km concentrations of substrates (counterscreen for miR-21 project) | purified FLuc, Km substrates, luminescence inhibition | Potency, µM (highest dose often 57.5 µM), without a hit: top-dose activity change, negative = inhibition, usual class: inhibitors | hit rate 6.9% among 360,000 | AID 588342, 2011;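 further: plate controls were vehicle for no effect and reference inhibitor for full effect; nearly all actives have a fitted effect of over 55% in size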
Target sequence (P08659 whole entry, looked up): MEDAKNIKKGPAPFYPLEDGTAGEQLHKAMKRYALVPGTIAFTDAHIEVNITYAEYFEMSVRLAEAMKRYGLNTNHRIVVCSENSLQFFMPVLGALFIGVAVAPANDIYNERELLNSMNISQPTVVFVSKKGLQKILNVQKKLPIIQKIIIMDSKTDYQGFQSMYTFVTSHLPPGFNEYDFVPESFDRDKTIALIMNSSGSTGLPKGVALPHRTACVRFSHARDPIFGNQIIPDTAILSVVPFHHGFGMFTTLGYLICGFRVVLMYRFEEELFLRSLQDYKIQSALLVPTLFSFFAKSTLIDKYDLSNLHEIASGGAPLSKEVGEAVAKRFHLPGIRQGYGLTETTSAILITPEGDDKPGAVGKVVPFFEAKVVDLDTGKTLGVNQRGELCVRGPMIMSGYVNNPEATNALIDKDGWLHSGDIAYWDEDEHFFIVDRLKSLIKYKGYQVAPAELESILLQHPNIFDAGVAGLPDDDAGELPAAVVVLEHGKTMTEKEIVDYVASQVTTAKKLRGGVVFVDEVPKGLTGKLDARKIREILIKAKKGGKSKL
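Purified P. pyralis luciferase, 10 nM final, with Km-level 10 uM D-luciferin and 10 uM ATP in 50 mM Tris acetate pH 7.5, 10 mM Mg acetate, 0.01% Tween-20, 0.05% BSA; 6-point qHTS titration about 60 µM downward; luminescence read.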
Rab9 promoter act = qHTS Assay for Rab9 Promoter Activators; Huh7 Rab9 promoter-luciferase reporter, luminescence, 24 h; Potency, µM (doses to about 9.22 µM), for the others: at the highest dose activation, negative = inhibition, hits mostly activators; hit rate 2.8% among 320,000; AID 485297, 2010; further: % of control where 0% means no effect; nearly all actives have a fitted effect of over 60% in size
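Luminescence from Amplite-detected luciferase (10 minutes, ambient) reports Rab9 promoter activation. Before that, stable Rab9-luciferase Huh7 cells (1500/well, reduced-serum OP-MEM I plus 10% FBS) were exposed to compound for 24 hours at 37C.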
NPC1 promoter act = qHTS Assay for NPC1 Promoter Activators; Potency, µM (series often up to 9.22 µM), inactives show top-dose activation, hits mostly activators; Huh7 NPC1 promoter luciferase reporter, 24 h; hit rate 2.4% among 320,000; AID 485313, 2010; further: % of control where 0% means no effect; nearly all actives have a fitted effect of over 60% in size
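Stable NPC1-promoter luciferase Huh7 line; cpd (DMSO) 24 h, 37 °C, 5% CO2; Amplite luciferase reagent 10 min RT; luminescence readout. qHTS format.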
Active calls of the source: *; ? = inconclusive; . = not tested or not shown; [ ] = another dose, or the depositor's remark. Compounds with a hit are over-represented: about 7.4% of the library has one in this group of screens. The call rests on the fitted dose curve; in most records, active means well fitted curve in the direction sought with a large enough effect; inconclusive means small, poorly fitted or top-dose-only effect, or another doubt; inactive means no such curve, though single readings can be large; an effect the other way counts as inactive or inconclusive. Potency means the concentration at half of the fitted maximal effect.

SMILES	ELG1 genotox	SMN2 splice enh	FLuc counter	Rab9 promoter act	NPC1 promoter act
CCOc1ccc(/C=C2\SC(=S)NC2=O)cc1OC	11.8%	.	12µM*	0.3%	5.1%
CC(C)CC(=O)Nc1nnc(S(=O)(=O)N(CC(C)C)c2ccccc2)s1	.	.	0.849µM*	.	.
O=C(COc1ccccc1)Nc1nnc(S(=O)(=O)N2CCCC2)s1	-0.5%	.	2.1%	-12.0%	-4.7%
COc1ccc(NC(=O)CCc2c(C)nn(-c3ccc(N4CCOCC4)nn3)c2C)cc1Cl	.	.	21.3µM*	.	.
CCN(CC(=O)Nc1ccc(OC)cc1)C(=O)Cc1ccc(OC)c(S(=O)(=O)N2CCOCC2)c1	2.6%	.	-11.4%	-3.5%	0.5%
CN(C)c1ccc(/C=N/NC(=O)C(=O)N2CCCCCC2)cc1	4.6%	.	-22.9%	-3.5%	-0.1%
CCOc1ccc(-c2nc(CSc3nnc(N)s3)cs2)cc1	5.01µM*	?	1.9µM*	?	?
O=C(COC(=O)CCc1c[nH]c2ccccc12)Nc1ccccc1C(F)(F)F	-1.1%	.	4.5%	1.7%	-2.0%
Cc1ccc(-n2[nH]c(C)c(/C=C3/C=Nc4ccccc43)c2=O)cc1C	12.0%	17.8µM*	-2.0%	-1.4%	15.7%
O=[N+]([O-])c1ccc(/C=C/c2nc3ccc([N+](=O)[O-])cc3[nH]2)cc1	-4.6%	.	?	5.8%	12.6%
CC(=O)c1sc(NC(=O)c2ccc(F)cc2)nc1-c1ccccc1	?	?	?	26.4%	?
Cc1cccc(C)c1NC(=O)CSCc1cnn(-c2ccccc2)c1-n1cccc1	.	.	-10.0%	.	.
O=C(O)c1cc2cc(Cc3cccnc3)ccc2o1	.	10.7%	.	16.0%[46.1 µM]	12.0%[46.1 µM]
CCCn1ccc2c(OCC(=O)Nc3ccc(C(F)(F)F)cc3)cccc2c1=O	.	.	-0.9%	.	.
Cc1ccc2c(c1)COc1c3ccc(C(=O)NCC4CC4)cc3nn1-2	9.3%	.	5.36µM*	?	1.26µM*
COc1ccc(-c2csc(NC(C)=O)n2)cc1OC	15.4%	12.5%	-11.4%[2.3 µM]	1.5%	4.8%
Cc1ccnc2c1ccc1cccnc12	15.0%	.	-12.5%	-19.0%	-17.1%
CCc1cccc(NC(=O)C2CCCN(c3ncnc4c3nc3n4CCCCC3)C2)c1 (stereo not drawn)	-14.0%	.	0.5%	-1.3%	-5.0%
O=C(CCN1C(=O)c2ccccc2C1=O)Nc1ccc(-c2cn3ccsc3n2)cc1	?	?	2.69µM*	2.24µM*	?
NC/C=C\C(=O)O	.	-2.2%	.	4.4%[46.1 µM]	8.1%[46.1 µM]
N#C/C(=C\c1ccc(-c2ccc(C(=O)O)cc2)o1)C(=O)Nc1ccc(F)cc1	2.3%	.	2.39µM*	?	?
CC(=O)c1cccc(NC(=O)c2oc(=O)c3ccccc3c2-c2ccccc2)c1	.	.	-9.2%	.	.
Cc1ccc2c(c1)-n1c(nc3cc(F)ccc3c1=O)C(Cc1ccc(O)cc1)NC2=O (stereo not drawn)	1.6%	.	.	.	.
O=C(CSc1nnc(C2CCCCC2)o1)Nc1ccccc1Cl	?	.	?	3.55µM*	?
Cc1ccc(O)c(/C=N/NC(=O)c2[nH]ncc2Br)c1	16.4µM*	0.0%[1.84 µM]	4.26µM*	?	?
SMILES	ELG1 genotox	SMN2 splice enh	FLuc counter	Rab9 promoter act	NPC1 promoter act
Cc1ccc2sc(-c3ccc(NC(=O)CCN4C(=O)c5ccccc5C4=O)cc3)nc2c1	4.61µM*	0.398µM*	10.7µM*	0.282µM*	0.501µM*
Cc1ccnc(Nc2nc(-c3ccc(O)cc3O)cs2)c1	14.0%	.	16.9µM*	?	?
COc1ccc(-c2cc(-c3ccccc3)c(C#N)c(S(C)=O)n2)cc1 (stereo not drawn)	-3.7%	-26.3%	-0.2%	-18.5%	-3.9%
C=CCn1c(=O)c2ccccc2n2c(SCC(=O)O)nnc12	0.3%	.	0.5%	-0.2%	2.5%
CN1CCN(NC(=O)c2cc(-c3cccc(Cl)c3)nc3ccccc23)CC1	13.3%	-39.0%	-2.3%	0.8%	-5.1%
COc1cccc(NC(=S)NC(=O)/C=C/c2ccco2)c1	?	.	16.9µM*	24.9%	4.6%
CCc1cc(=O)[nH]c(SCC(=O)NCc2ccc3c(c2)OCO3)n1	-3.7%	.	-0.2%	2.2%	-1.8%
Nc1ncnc(Nc2ccccc2)n1	2.1%	.	-12.7%	-1.7%	3.0%
Cn1ncc2c1ncn1nc(COc3ccc4ccccc4c3)nc21	-1.4%	-4.2%	-13.2%	13.4%	10.4%
COc1ccccc1CN1CCC2(CCNCC2)CC1	.	-15.6%	.	.	.
COc1ccccc1C(=O)Nc1nc2ccc(S(=O)(=O)N3CCCC3)cc2s1	.	.	4.2%	.	.
O=C(c1cccc(F)c1)N1CCC2(CC1)CN(c1ccccn1)C2	.	-37.6%	.	.	.
O=C1CCC(C(=O)N2CCCCO2)CN1CCc1ccccc1 (stereo not drawn)	?	.	16.9µM*	?	?
CCOCC(=O)Nc1nc2ccc(OCC)cc2s1	8.2µM*	11.2µM*	8.49µM*	1.26µM*	2.51µM*
C/C=C/CSc1nc2c(c(=O)[nH]c(=O)n2C)n1Cc1ccc(C)cc1	20.6µM*	-3.3%	2.0%	0.0%	0.3%
NC(=O)C1CCN(c2nc(-c3ccc(Br)cc3)cs2)CC1	6.51µM*	3.98µM*	-13.1%	2.51µM*	?
Cc1cc(C)c(C#N)c(SCC(=O)Nc2cc(C)on2)n1	18.3µM*	.	.	.	.
O=C(NCC1CCCO1)c1nn2cccnc2c1Cl (stereo not drawn)	?	22.4µM*	-15.4%	22.5%	12.8%
CC1(C)CC(NC(=O)c2ccc3c(c2)OCO3)CC(C)(C)N1	2.7%	9.5%	-2.0%	11.1%	-5.7%
O=C(CSc1ccccn1)Nc1ccc2c(c1)OCCO2	?	.	8.49µM*	2.51µM*	3.98µM*
CC(=O)c1ccc(COC(=O)c2cc3ccccc3oc2=O)cc1	17.1%	.	16.9µM*	6.0%	-2.2%
Cc1sc(NC(=O)c2ccco2)c(CN2CCN(c3ccccn3)CC2)c1C	4.1%	.	6.01µM*	9.9%	8.3%
Nc1ccc(/C=C/C(=O)c2cccs2)cc1	?	.	1.35µM*	3.55µM*	3.98µM*
O=C(C1CCCN(Cc2ccccc2[N+](=O)[O-])C1)N1CCCCC1 (stereo not drawn)	-0.8%	.	0.5%	-8.7%	-4.3%
Cc1c(NC(=O)c2ccc(C(C)(C)C)cc2)cccc1[N+](=O)[O-]	10.1%	15.8µM*	13.5µM*	?	?
